# Bioassay records deposited in PubChem BioAssay by The Scripps Research Institute Molecular Screening Center.
# An excerpt weighted towards active compounds, which were near 3.4% of everything screened.
# MITF inh: MITF inhibitors, primary screen, biochemical, AlphaScreen, human. inhibition, % at 2.6 µM. AlphaScreen MITF homodimerization, bead proximity signal. AID 1259374, 2018. Microphthalmia-associated transcription factor (Homo sapiens), O75030. hit rate 0.91% among 650,000; in the data active means inhibition above about 50%;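 further: 0% = vehicle wells with protein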
# TEAD-YAP block: TEAD-YAP interaction inhibition, primary screen, TEAD-YAP interaction inhibitor project, luminescence, HEK-TIYL cells. inhibition, % at 9.12 µM. TEAD-Gal4/YAP UAS-luciferase luminescence. AID 1259422, 2018. hit rate 1.4% among 640,000; in the data active means inhibition above about 32%;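 further: 0% = median of test compound wells and 100% = reference inhibitor wells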
# GPR151 ag: activators of human GPR151, primary screen, cell-based, PathHunter beta-arrestin, luminescence; G-protein coupled receptor 151 (Homo sapiens), Q8TDV0; PathHunter beta-arrestin GPR151 cells; activation, % at 11.2 µM; hit rate 1% among 650,000; AID 1508602, 2020; in the data active means activation above about 4.9%;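 further: 0% = median of compound wells and 100% = cells with positive control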
# FBW7 act: FBW7 E3 ligase activators, primary screen, biochemical, AlphaScreen, human; F-box/WD repeat-containing protein 7 (Homo sapiens), Q969H0; hit rate 0.13% among 650,000; AlphaScreen FBW7–phospho-cyclin E peptide binding, activator screen; normalized activity (activation), % at 26.1 µM; in the data active means normalized activity above about 1.9%;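 further: purified mutant Fbw7 with reduced substrate affinity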
# Target sequence (Q969H0 whole entry, looked up): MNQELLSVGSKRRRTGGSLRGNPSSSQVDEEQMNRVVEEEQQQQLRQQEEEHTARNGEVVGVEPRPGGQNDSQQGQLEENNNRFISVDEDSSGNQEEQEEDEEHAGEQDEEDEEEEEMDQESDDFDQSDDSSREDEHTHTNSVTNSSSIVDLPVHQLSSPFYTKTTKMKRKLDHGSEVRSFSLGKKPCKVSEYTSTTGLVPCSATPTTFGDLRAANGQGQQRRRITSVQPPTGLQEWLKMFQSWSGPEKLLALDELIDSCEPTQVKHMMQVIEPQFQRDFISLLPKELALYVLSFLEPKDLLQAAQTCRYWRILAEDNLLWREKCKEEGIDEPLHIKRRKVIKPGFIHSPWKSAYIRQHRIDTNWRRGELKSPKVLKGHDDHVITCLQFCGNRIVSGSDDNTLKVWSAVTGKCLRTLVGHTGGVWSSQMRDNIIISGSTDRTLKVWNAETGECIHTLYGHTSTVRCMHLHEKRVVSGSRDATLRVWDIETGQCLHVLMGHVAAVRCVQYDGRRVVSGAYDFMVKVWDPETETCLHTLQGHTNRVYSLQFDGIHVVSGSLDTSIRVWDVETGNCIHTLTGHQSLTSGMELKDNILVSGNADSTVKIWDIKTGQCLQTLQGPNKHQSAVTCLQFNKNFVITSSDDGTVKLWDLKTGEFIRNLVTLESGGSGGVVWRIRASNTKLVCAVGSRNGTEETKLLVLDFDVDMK
# * hit, by the source's call; · = not tested or not shown.
SMILES,MITF inh,TEAD-YAP block,GPR151 ag,FBW7 act
CC1Cc2ccccc2N1S(=O)(=O)c1ccc2c(c1)oc(=O)n2C (centres undefined),-3,49*,1,0
COc1ccc(-c2nccc(Nc3cc(OC)c(OC)c(OC)c3)n2)cn1,5,60*,0,0
Cc1cc(S(=O)(=O)NCc2ccncc2)c(C)cc1Cl,17,17,0,0
CCOC(=O)C1=C(c2ccccc2)N=c2s/c(=C\c3ccco3)c(=O)n2C1c1cccs1 (centres undefined),27,-1,0,1
CCOC(=O)c1c(C)[nH]c(C(=O)CSc2nccn2C)c1C,-6,87*,-7,0
C=CCn1c(COc2ccccc2C)n[nH]c1=S,8,9,-1,1
O=C(CSc1nc2ccc(Nc3nc(N4CCOCC4)nc(N4CCOCC4)n3)cc2s1)NCC1CCCO1 (centres undefined),1,6,-1,1
O=C(O)c1ccc([N+](=O)[O-])c2c1NC(c1ccc([N+](=O)[O-])cc1)C1CC=CC21 (centres undefined),85*,6,0,-1
COc1ccc2ccc(OC)c(/C=C3/C(=O)Nc4ccccc43)c2c1,-3,53*,0,0
O=C(CCl)Nc1ccc2c(c1)OC(F)(F)O2,15,37*,1,0
O=C(/C=C/Nc1cccc(Cl)c1Cl)c1ccco1,-3,53*,-2,0
Cc1ccc2c(c1)C1C=CCC1C(C(=O)O)N2 (centres undefined),70*,-6,0,-2
COc1ccccc1-n1c(=S)[nH]c2[nH]ncc2c1=O,5,-11,-1,0
COC(=O)c1ccc(C2C=C(c3cccc(OC)c3)Nc3nnnn32)cc1 (centres undefined),1,-49,0,0
CSc1ccccc1C(=O)NCc1ccc2c(c1)OCO2,3,-1,0,0
CCC(C(=O)O)N1C(=O)/C(=C\c2ccco2)SC1=S (centres undefined),59*,-6,1,0
CC(=O)N(c1ccccc1)C1CC(C)N(C(=O)/C=C/c2ccccc2)c2ccccc21 (centres undefined),9,-2,-1,0
O=C(O)c1ccc(CN(Cc2ccc(Cl)cc2)C(=S)Nc2ccccc2Cl)cc1,5,11,1,1
CC(C)CCOc1ccc(/C=N/n2cnnc2)cc1,-1,1,0,0
Cc1sc(NC(=O)c2ccc(S(=O)(=O)N(C)C)cc2)nc1-c1ccccc1,-2,41*,0,0
Cc1cc(OCC(O)CNC(C)C)ccc1C(C)C (centres undefined),-16,51*,0,0
CC(=O)c1ccc(-c2ccc(/C=C3/SC(=S)NC3=O)o2)cc1,74*,-7,-1,-1
Cc1cccc(NC(=O)CSc2nc3cc4c(cc3cc2C#N)OCCO4)c1,3,57*,0,0
COc1cc(OC)cc(-n2nc(C(=O)NCCc3ccc(OC)c(OC)c3)c3ccccc3c2=O)c1,5,3,0,0
Cn1c(Nc2nc(NCCc3ccc(O)cc3)c3ncn(C4CCCCC4)c3n2)nc2ccccc21,3,35*,-1,0
SMILES,MITF inh,TEAD-YAP block,GPR151 ag,FBW7 act
Clc1cccc(-n2ncc3c(NC4CC4)ncnc32)c1,-3,-32,-1,0
COCCCNc1nccn2c(-c3cccc(NC(C)=O)c3)cnc12,17,90*,-5,0
O=C(N1CCCCC1)n1nnc2ccccc21,2,75*,0,1
COC(=O)c1ccc2c(c1)C(=O)/C(=C/c1cccc(OC)c1)O2,1,-3,0,0
Cc1cc(OCC(=O)Nc2ccc3oc(-c4cccnc4)nc3c2)cc(C)c1Cl,-5,-12,-1,0
CCOC(=O)c1cc2c(c(CSc3nc4ccccc4c(=O)n3Cc3ccccc3)c1)OCOC2,-8,-6,-1,0
COc1cc(Nc2nc(-c3ccc(C(N)=O)cc3)nc3c2ncn3-c2ccsc2)cc(OC)c1OC,10,54*,0,0
Cc1ccc(C2=N/C(=C\c3ccccc3OCc3ccccc3)C(=O)O2)cc1,-3,41*,1,0
COc1cccc(/C=N\Nc2ncccc2[N+](=O)[O-])c1O,4,64*,-4,-1
COc1ccc(-c2nnc(Nc3ccc(F)cc3)c3ccccc23)cc1,-3,-20,0,0
CCCCC[C@@H](O)/C=C/[C@H]1C(=O)C[C@H](O)[C@@H]1C/C=C\CCCC(=O)O,0,·,5,·
CS(=O)(=O)c1ccc(Sc2nc3ccccc3s2)c([N+](=O)[O-])c1,5,64*,0,0
Cc1cc(C(=O)N2CCOCC2)c(C)o1,15,-8,0,0
CC(=O)Nc1ccc(CN2CCc3c([nH]c4ccccc34)C2c2ccccn2)s1 (centres undefined),3,34*,1,0
CCOC(=O)C1CN(c2ccc([N+](=O)[O-])cc2[N+](=O)[O-])C1,-10,55*,1,0
CS(=O)(=O)Cc1cccc(-c2ccnc(Nc3ccc(-n4ccnn4)cc3)n2)c1,-9,41*,0,0
CC(=O)N1c2ccccc2NC2=C(C(=O)CCC2)C1c1ccccc1 (centres undefined),2,37*,-1,0
c1ccc(-c2cc(NCCCN3CCOCC3)nc(-c3ccccn3)n2)nc1,117*,64*,-1,-1
CCOc1ccccc1-n1c(SCC(=O)Nc2cccc(OC)c2)nc2n[nH]c(C)c2c1=N,6,9,-1,0
COC(=O)C1=C(C)N(Cc2ccco2)C(=O)/C1=C\c1cc(C)n(-c2ccccc2F)c1C,72*,-10,0,0
Cc1ccc(CNc2cc(C)nc(-n3nc(C)cc3C)n2)cc1,-6,67*,-2,0
COc1ccccc1CN1CCNC(=O)C1CC(=O)NCc1ccc(F)cc1 (centres undefined),12,17,0,0
COc1ccc(C(=O)N/C(=C\c2ccc3c(c2)OCO3)C(=O)NCC(=O)O)cc1,2,-1,-1,1
Nc1ccc(-c2nc3ccc(O)cc3[nH]2)cc1,-9,77*,-5,0
O=C(COc1ccccc1Br)Nc1nccs1,13,75*,-9,0
SMILES,MITF inh,TEAD-YAP block,GPR151 ag,FBW7 act
O=[N+]([O-])c1ccc(/C=N/NC(=S)Nc2cccnc2)o1,21,24,0,0
O=C(Nc1ccc(Oc2ccccc2)cc1)c1ccc(F)c(S(=O)(=O)NC2CCCCC2)c1,11,58*,-2,0
COc1ccc(-c2nnc3sc(NC(=O)c4ccccc4F)nn23)cc1,-5,11,3,0
COCCNC(=O)c1ccc2c(c1)N=C(C)c1cc(Cl)ccc1S2,6,57*,2,0
CC(=O)Nc1ccc(C2=N/C(=C/c3ccc(OCc4ccccc4)cc3)C(=O)O2)cc1,1,43*,1,0
C/C=C/C(=O)Nc1ccc(-c2ccc(NC(=O)/C=C/C)c(OC)c2)cc1OC,8,61*,0,1
CCC(=O)Nc1ccc(-c2cn3ccccc3n2)cc1,3,40*,-5,0
